Results: PubChem BioAssay (EPA / NIEHS)
“And” between values parts separate entries of the source, which are not always exact repeats. Equal entries are not always repeated. Inconclusive results are not listed. Some structures have more than one record in an assay (separate samples or runs), and their calls can disagree. The source made the active and inactive calls. Rule for the calls, unless noted: active = hit-call score of the fitted dose curve at least 0.9, where 1 is the maximum; inactive = score below 0.9.

What was measured:
[1] = ACEA_ER_80hr: ACEA Biosciences xCELLigence Real-Time Cell Analysis on Estrogen Receptor Agonism for Proliferation (AID 2282667; active = hit-call score of the fitted dose curve at least 0.9, where 1 is the maximum); settings: T47D proliferation, impedance (xCELLigence), 80 h
Summary of the method: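 Real-time electrical impedance tracked growth of the human breast line T47D, with the 80 h post-dosing value used. Dosing spanned eight 1:4 steps down from a 100 uM final top concentration, run in duplicate.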

[2] = APR_HepG2_CellCycleArrest_24hr: Apredica 24-hour HepG2 Assay for Cell Cycle Arrest (AID 2282905); settings: imaging, actives raise or lower the signal;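 note: cell cycle arrest scored as ratio of 2N to 4N nuclear DNA content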
Summary of the method: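 Step one: dose HepG2 with test compounds, 0.39–200 uM, 0.5% DMSO, 24 hr. Step two: fix, permeabilize, stain nuclei with Hoechst 33342. Step three: image six fields per well at 20x, quantify DNA content, fit bidirectionally relative to DMSO.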

[3] = APR_HepG2_NuclearSize_24hr: Apredica 24-hour HepG2 Assay for Nuclear Size (AID 2282907); settings: high-content imaging, actives raise or lower the signal
Summary of the method: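 After fixation and permeabilization, 24-hr-treated HepG2 cells were stained with Hoechst 33342 and imaged on an ArrayScan (20x). Doses spanned 0.39–200 uM in duplicate. Nuclear diameter changes in either direction were fitted relative to 0.5% DMSO controls.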

[4] = APR_HepG2_CellLoss_24hr: Apredica 24-hour HepG2 Assay for Cell Loss (AID 2282908); settings: high-content imaging;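 for AC50: fit in both directions so a hit may be cell loss or gain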
Summary of the method: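 Duplicate wells received compound at ten concentrations (0.39–200 uM; final DMSO 0.5% v/v). After fixation with formaldehyde, nuclei stained with Hoechst 33342 were imaged at 20x. Loss or gain of cell count was fitted relative to DMSO controls.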

[5] = APR_HepG2_MicrotubuleCSK_24hr: Apredica 24-hour HepG2 Assay for Microtubule CSK Stabilty (AID 2282909); settings: HepG2 microtubule cytoskeleton imaging, actives raise or lower the signal
Summary of the method: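 Microtubule stability is scored from tubulin immunofluorescence in fixed HepG2 cells imaged at 20x. Cells receive ten compound concentrations up to 200 uM for 24 h; taxol and DMSO serve as positive and negative controls.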

[6] = APR_HepG2_MitoticArrest_24hr: Apredica 24-hour HepG2 Assay for Mitotic Arrest (AID 2282910); settings: high-content imaging, actives raise or lower the signal
Summary of the method: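 HepG2, 24 hr dosing, 0.39–200 uM, 0.5% DMSO final. Formaldehyde-fixed, Triton-permeabilised, anti-phospho-histone H3 plus Hoechst. ArrayScan imaging at 20x; bidirectional fit vs DMSO baseline.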

[7] = APR_HepG2_MitoMembPot_24hr: Apredica 24-hour HepG2 Assay for Mitochondrial Membrane Potential (AID 2282911); settings: imaging, actives raise or lower the signal
Summary of the method: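 Cells are dosed for 24 hr across 0.39 to 200 uM with solvent held at 0.5% DMSO. They are then stained with 250 nM MitoTracker Red CMXRos for 30 min, fixed in 3.7% formaldehyde and imaged.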

[8] = APR_HepG2_MitoMass_24hr: Apredica 24-hour HepG2 Assay for Mitochondrial Mass (AID 2282912); settings: high-content imaging, actives raise or lower the signal
Summary of the method: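 Readout: fluorescence of MitoTracker Red CMXRos (250 nM, added 30 min pre-fixation) in fixed HepG2 cells imaged by HCS. Exposure lasted 24 hr at 0.39–200 uM; increases and decreases were both fitted relative to DMSO.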

[9] = APR_HepG2_p53Act_24hr: Apredica 24-hour HepG2 Assay for p53 Activation (AID 2282913); settings: high-content imaging, actives raise or lower the signal;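 note: p53 protein immunofluorescence averaged per cell in HepG2 with Hoechst nuclei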
Summary of the method: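 Human HepG2 liver cells; 24 hr cpd treatment, 0.39–200 uM, 0.5% DMSO final. Fixed in 3.7% formaldehyde, permeabilized with 0.5% Triton X-100, stained with anti-p53/Cy5 plus Hoechst 33342. Six images per well at 20x; gain or loss vs DMSO.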

[10] = APR_HepG2_CellLoss_72hr: Apredica 72-hour HepG2 Assay for Cell Loss (AID 2282915); settings: high-content imaging
Summary of the method: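 HepG2 cells exposed 72 h to compound at 0.39–200 uM (10 concentrations, duplicate) in 0.5% DMSO. Fixed with 3.7% formaldehyde and Hoechst 33342-stained. Imaged at 20x; nuclear count gives cell number, fitted bidirectionally versus DMSO.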

[11] = APR_HepG2_CellCycleArrest_72hr: Apredica 72-hour HepG2 Assay for Cell Cycle Arrest (AID 2282914); settings: high-content imaging, actives raise or lower the signal
Summary of the method: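 Read-out is Hoechst-stained nuclear DNA content measured by automated fluorescence imaging (20x, six images per well), fitted in both directions relative to DMSO. Human HepG2 liver cells received 0.39–200 uM compound for 72 hr at 0.5% v/v DMSO.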

[12] = APR_HepG2_CellCycleArrest_1hr: Apredica 1-hour HepG2 Assay for Cell Cycle Arrest (AID 2282666); settings: high-content imaging, actives raise or lower the signal
Summary of the method: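 Cell cycle arrest scored from nuclear DNA content (Hoechst 33342) using high-content imaging of fixed HepG2 cells after 1 h treatment across 0.39–200 uM, in duplicate. Gain or loss fitted relative to 0.5% DMSO.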

[13] = APR_HepG2_CellLoss_1hr: Apredica 1-hour HepG2 Assay for Cell Loss (AID 2282668); settings: high-content imaging;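 note: curves fitted both ways against DMSO so gain or loss of cells counts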
Summary of the method: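 Cell number comes from high-content imaging of Hoechst-labelled nuclei in fixed HepG2 cells. Cells were exposed for 1 h to ten concentrations from 0.39 to 200 uM in 0.5% DMSO. Gain or loss was fitted against DMSO controls.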

[14] = APR_HepG2_MicrotubuleCSK_1hr: Apredica 1-hour HepG2 Assay for Microtubule CSK Stabilty (AID 2282669); settings: HepG2 microtubule cytoskeleton imaging, actives raise or lower the signal
Summary of the method: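 Alpha-tubulin immunofluorescence, imaged by automated high-content microscopy with Hoechst nuclear segmentation, measured cytoskeletal change after 1 h dosing of HepG2 at 0.39–200 uM in 0.5% DMSO. Activity fitted in both directions relative to DMSO.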

[15] = APR_HepG2_NuclearSize_1hr: Apredica 1-hour HepG2 Assay for Nuclear Size (AID 2282670); settings: high-content imaging, actives raise or lower the signal
Summary of the method: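 Nuclear size measured by high-content imaging of Hoechst 33342 nuclear stain after formaldehyde fixation; human HepG2 line exposed 1 hr to compounds at 0.39–200 uM in 0.5% DMSO, with bidirectional curve fitting relative to DMSO.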

[16] = APR_HepG2_MitoticArrest_1hr: Apredica 1-hour HepG2 Assay for Mitotic Arrest (AID 2282672); settings: high-content imaging, actives raise or lower the signal
Summary of the method: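 Ten-point concentration series (0.39 to 200 uM, duplicates, 0.5% v/v DMSO) applied to human HepG2 liver cells for 1 hr. High-content imaging of phospho-histone H3 and Hoechst-stained nuclei after fixation and permeabilization; DMSO-normalised bidirectional fit.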

[17] = APR_HepG2_P-H2AX_1hr: Apredica 1-hour HepG2 Assay for H2AX Phosphorylation (AID 2282673); settings: high-content imaging, actives raise or lower the signal
Summary of the method: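 Phospho-H2A.x immunofluorescence (1:200, FITC secondary) plus Hoechst nuclear stain, quantified by high-content imaging in HepG2 after 1 hr compound exposure. Ten concentrations, 0.39 to 200 uM, in duplicate with 0.5% DMSO; fit both directions against DMSO.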

[18] = APR_HepG2_MitoMass_1hr: Apredica 1-hour HepG2 Assay for Mitochondrial Mass (AID 2282674); settings: high-content imaging, actives raise or lower the signal
Summary of the method: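 Mitochondrial mass is taken from MitoTracker Red CMXRos (250 nM, 30 min, pre-fixation) fluorescence imaged at 20x in HepG2 cells. Exposure lasted 1 hr across ten concentrations, 0.39 to 200 uM, 0.5% DMSO; DMSO baseline, bidirectional fitting.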

[19] = APR_HepG2_MitoMembPot_1hr: Apredica 1-hour HepG2 Assay for Mitochondrial Membrane Potential (AID 2282675); settings: imaging, actives raise or lower the signal
Summary of the method: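 Mitochondrial membrane potential read as MitoTracker Red CMXRos intensity by automated imaging of fixed HepG2 cells. Dye at 250 nM for 30 min pre-fixation; compounds 0.39 to 200 uM for 1 hour, duplicate wells, 0.5% DMSO.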

[20] = APR_HepG2_StressKinase_1hr: Apredica 1-hour HepG2 Assay for Stress Kinase (AID 2282906); settings: HepG2 stress kinase (phospho-c-Jun) imaging, actives raise or lower the signal
Summary of the method: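 High-content imaging of phospho-c-Jun immunostaining (with Hoechst nuclear identification) after a 1 h exposure of HepG2 cells to 10 concentrations from 0.39 to 200 uM, final DMSO 0.5%. Fitted bidirectionally against DMSO.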

Measured: AC50

CC(C)(O)C(=O)Nc1ccc([N+](=O)[O-])c(C(F)(F)F)c1
inactive: [2] | [3] | [4] | [5] | [6] | [7] | [8] | [9] | [10]
active: [1] 38.5 µM and 68.7 µM

CCC(C)c1cc([N+](=O)[O-])cc([N+](=O)[O-])c1O (stereo not given)
active: [2] 49.6 µM | [7] 100 µM | [10] 51 µM
inactive: [1] | [3] | [4] | [5] | [6] | [8] | [9]

Cc1ccccc1O
inactive: [1] | [2] | [3] | [4] | [5] | [6] | [7] | [8] | [9] | [10]

Oc1c(Cl)c(Cl)c(Cl)c(Cl)c1Cl
active: [2] 86.7 µM | [10] 55.9 µM
inactive: [1] | [3] | [4] | [5] | [6] | [7] | [8] | [9]

C=CC(N)=O
inactive: [1] | [2] | [3] | [4] | [5] | [6] | [7] | [8] | [9] | [10]

C1CC2OC2CC1C1CO1 (stereo not given)
inactive: [1] | [2] | [3] | [4] | [5] | [6] | [7] | [8] | [9] | [11] | [10]

Cc1cccc([N+](=O)[O-])c1
inactive: [1] | [2] | [3] | [4] | [6] | [7] | [8] | [9] | [11] | [10]

Cc1cc(-c2ccc(N)c(C)c2)ccc1N
active: [1] 27 µM and 9.92 µM | [11] 66.7 µM
inactive: [2] | [3] | [4] | [5] | [6] | [7] | [8] | [9] | [10]

Cc1ccccc1CO[C@@H]1C[C@@]2(C(C)C)CC[C@]1(C)O2
active: [2] 79.8 µM
not listed: [1] | [5] | [9]
inactive: all other assays above

Clc1ccc(C(c2ccccc2Cl)C(Cl)(Cl)Cl)cc1 (stereo not given)
active: [1] 393 nM and 193 nM | [2] 52.2 µM | [4] 70.5 µM | [5] 74.4 µM | [6] 69.4 µM | [8] 65.7 µM | [9] 75.5 µM | [10] 70.6 µM
inactive: [1] | [3] | [7]

C[C@]12CCC(=O)C=C1CC[C@@H]1[C@@H]2CC[C@@]2(C)[C@H]1CC[C@]2(C)O
active: [1] 45.5 nM and 64.3 nM and 5.3 µM
inactive: [2] | [3] | [4] | [5] | [6] | [7] | [8] | [9] | [10]

CCCCCCCCOC(=O)c1ccccc1C(=O)OCCCCCCCC
inactive: [2] | [3] | [4] | [6] | [7] | [8] | [9] | [11] | [10]
active: [1] 75.4 µM

O=C(O)C(F)(F)C(F)(F)C(F)(F)C(F)(F)C(F)(F)C(F)(F)C(F)(F)C(F)(F)F
active: [2] 105 µM | [4] 104 µM | [6] 139 µM | [8] 107 µM | [9] 114 µM | [10] 110 µM
inactive: [1] | [3] | [5] | [7]

O=C(NC(=O)c1cc(F)c(F)cc1Cl)Nc1cc(F)ccc1N1CCC(C(=O)O)CC1
inactive: [1] | [2] | [3] | [4] | [5] | [6] | [7] | [8] | [9] | [10]

O=C(O)C(F)(F)C(F)(F)C(F)(F)C(F)(F)C(F)(F)F
inactive: [1] | [2] | [3] | [4] | [5] | [6] | [7] | [8] | [9] | [10]
